# Experimental data from PubChem BioAssay.
# The source made the active and inactive calls.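 Rule for the calls, unless noted: active = thallium flux through the channel raised or lowered by more than 3 SD from vehicle-only wells, actives on both sides; inactive = the rest.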
# Assays:
# [1] = liver-stage malaria parasite growth inhibition, primary screen, cell-based, HepG2, luciferase luminescence, HepG2 viability (AID 624349; in the data active = parasite load remaining mostly below about 12%, no sharp cut-off; inactive = mostly above about 10%;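 note: 100% = mean of DMSO negative control wells on the same plate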); settings: P. berghei liver stage in HepG2, luciferase luminescence, concentration not given here; parasite load remaining: stronger effect = lower value; viability: measured here: HepG2 viability without parasites
# [2] = Cy5 fluorescence interference with SSB-bound oligo, artefact control for HCV NS3 helicase inhibitor project, biochemical, NIH Clinical Collection, E. coli SSB (AID 743268; call rule not given here)
# [3] = system: Hepatitis C virus NS3 helicase; assay: HCV NS3 helicase inhibitors, primary screen, biochemical, fluorescence polarization, NIH Clinical Collection (AID 743270; call rule not given here); settings: NS3 helicase binding to Cy5-dT15 DNA, stronger effect = higher value, concentration not given here
# [4] = target: Single-stranded DNA-binding protein (Escherichia coli (strain K12)) (UniProt P0AGE0); assay: E. coli SSB displacement from DNA, counter-screen for HCV NS3 helicase inhibitor project, biochemical, fluorescence polarization, NIH Clinical Collection (AID 743271; in the data active = inhibition above about 28%); settings: stronger effect = higher value, concentration not given here
# [5] = fluorescence interference in NS3h assay format, artefact control for HCV NS3 helicase inhibitor project, biochemical, NIH Clinical Collection (AID 743272; call rule not given here;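 note: HCV NS3 helicase with a Cy5 labelled single stranded DNA probe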); settings: fluorescence interference counterscreen, stronger effect = lower value
# F380Y = assay: modulators of BK channel variants, profiling panel, selectivity assay, cell-based, U2OS BacMam, thallium flux, beta subunits (AID 1259406); settings: at 30 µM;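 note: initial slope of Thallos dye fluorescence rise after thallium is added; log ratio against the mean of 0.3% DMSO vehicle wells on the same plate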
# F380Y/beta1 = assay: as above; settings: at 30 µM
# F380Y/beta2Delta = assay: as above; settings: at 30 µM
# F380Y/beta4 = assay: as above; settings: at 30 µM
# [6] = target: Calcium-activated potassium channel subunit alpha-1 (Homo sapiens) + Leucine-rich repeat-containing protein 26 (Homo sapiens) (UniProt Q12791+Q2I0M4); assay: as above; settings: F380Y/Slo1WT/gamma1, at 30 µM
# Chain of Calcium-activated potassium channel subunit alpha-1 (Homo sapiens) + Leucine-rich repeat-containing protein 26 (Homo sapiens) (Q2I0M4 whole entry, looked up, one chain of several): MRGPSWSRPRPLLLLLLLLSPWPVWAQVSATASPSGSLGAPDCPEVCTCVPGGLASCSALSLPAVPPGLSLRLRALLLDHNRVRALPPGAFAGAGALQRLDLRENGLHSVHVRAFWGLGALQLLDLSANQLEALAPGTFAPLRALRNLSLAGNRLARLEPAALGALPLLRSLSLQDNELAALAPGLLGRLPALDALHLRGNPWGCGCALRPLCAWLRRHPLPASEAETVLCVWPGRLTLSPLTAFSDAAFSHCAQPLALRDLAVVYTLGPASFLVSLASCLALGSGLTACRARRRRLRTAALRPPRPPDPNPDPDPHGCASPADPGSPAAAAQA
# R275C = assay: as above; settings: at 30 µM
# R275C/beta1 = assay: as above; settings: at 30 µM
# R275C/beta2Delta = assay: as above; settings: at 30 µM
# R275C/beta4 = assay: as above; settings: at 30 µM
# R275C/Slo1WT/beta2 = assay: as above; settings: at 30 µM
# [7] = sensitizers of A549 cells to miR-34 induction, primary screen, imaging, A549 dox-inducible miR-34, nuclei and caspase counts (AID 1347080;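 active = compounds whose cell count with miR-34 switched on is under 0.7 times the count with it off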); settings: A549 miR-34 inducible, Hoechst nuclei count, 48 h
# [8] = viability rescue of complex I mutant cybrids, primary screen, cell-based, galactose medium, ATP luminescence (AID 1645843;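 active = z-score of at least 1.8 in each of two replicates, scored against plate mean and spread of sample wells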;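 note: positive z means more ATP and so rescue of galactose-driven cybrid death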); settings: complex I mutant cybrid cells, 72 h, stronger effect = higher value
# [9] = modulation of C. elegans fzo-1 (AID 1259413; call rule not given here;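 note: fzo-1 mutant C. elegans worms in liquid wells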); settings: C. elegans fzo-1 modulator screen, mean read-out; stronger effect = higher value
# [10] = system: Neuropilin-2 / VEGF-C interaction (human); assay: inhibitors of NRP2–VEGF-C binding, biochemical, microplate binding format, z-score (AID 743281; call rule not given here); settings: microplate NRP2/VEGF-C binding assay; stronger effect = lower value
# [11] = stronger effect = lower value, cell number ratio, induced over uninduced
# [12] = measured here: relative caspase fold change +Dox/-Dox
# [13] = measured here: total cells with miR-34 induction, stronger effect = lower value
# [14] = measured here: total cells without miR-34 induction
smiles,measurement,setting,value
C=CC1=C(C(=O)O)N2C(=O)[C@@H](NC(=O)C(=NO)c3csc(N)n3)[C@H]2SC1,parasite load remaining,[1],50% (inactive)
same,viability,[1],69.3%
same,fluorescence ratio,[2],1 (inactive)
same,inhibition,[3],11.1% (inactive)
same,inhibition,[4],96.5% (active)
same,fluorescence ratio,[5],0.91 (inactive)
same,log fold change Tl+ flux,F380Y,0.0518 (inactive)
same,log fold change Tl+ flux,F380Y/beta1,0.00826 (inactive)
same,log fold change Tl+ flux,F380Y/beta2Delta,0.0258 (inactive)
same,log fold change Tl+ flux,F380Y/beta4,0.0162 (inactive)
same,log fold change Tl+ flux,[6],-0.00804 (inactive)
same,log fold change Tl+ flux,R275C,-0.0491 (inactive)
same,log fold change Tl+ flux,R275C/beta1,0.0161 (inactive)
same,log fold change Tl+ flux,R275C/beta2Delta,0.037 (inactive)
same,log fold change Tl+ flux,R275C/beta4,0.0002 (inactive)
same,log fold change Tl+ flux,R275C/Slo1WT/beta2,0.0335 (inactive)
O=C1CN(N=Cc2ccc([N+](=O)[O-])o2)C(=O)N1,parasite load remaining,[1],0.39% (inactive)
same,viability,[1],54.9%
same,fluorescence ratio,[2],1 (inactive)
same,inhibition,[3],-3.18% (inactive)
same,inhibition,[4],-0.48% (inactive)
same,fluorescence ratio,[5],1 (inactive)
same,fold change,[7]; [11],0.912 (inactive)
same,fold change,[7]; [12],2
same,cell count,[7]; [13],9510
same,cell count,[7]; [14],10400
same,z-score,[8],-1.36 (inactive)
same,log fold change Tl+ flux,F380Y,-0.0264 (inactive)
same,log fold change Tl+ flux,F380Y/beta1,-0.025 (inactive)
same,log fold change Tl+ flux,F380Y/beta2Delta,-0.0429 (inactive)
same,log fold change Tl+ flux,F380Y/beta4,-0.00406 (inactive)
same,log fold change Tl+ flux,[6],0.0181 (inactive)
same,log fold change Tl+ flux,R275C,0.0135 (inactive)
same,log fold change Tl+ flux,R275C/beta1,-0.0666 (inactive)
same,log fold change Tl+ flux,R275C/beta2Delta,0.0336 (inactive)
same,log fold change Tl+ flux,R275C/beta4,-0.0417 (inactive)
same,log fold change Tl+ flux,R275C/Slo1WT/beta2,-0.117 (active)
C[C@]12C=CC(=O)C=C1CC[C@@H]1[C@@H]2[C@@H](O)C[C@@]2(C)[C@H]1CC[C@]2(O)C(=O)COC(=O)CCC(=O)O,parasite load remaining,[1],128% (inactive)
same,viability,[1],72.6%
same,fluorescence ratio,[2],1 (inactive)
same,inhibition,[3],7.52% (inactive)
same,inhibition,[4],4.52% (inactive)
same,fluorescence ratio,[5],0.99 (inactive)
same,log fold change Tl+ flux,F380Y,-0.0223 (inactive)
same,log fold change Tl+ flux,F380Y/beta1,0.0033 (inactive)
same,log fold change Tl+ flux,F380Y/beta2Delta,0.00204 (inactive)
same,log fold change Tl+ flux,F380Y/beta4,-0.00342 (inactive)
same,log fold change Tl+ flux,[6],-0.00445 (inactive)
same,log fold change Tl+ flux,R275C,-0.00218 (inactive)
same,log fold change Tl+ flux,R275C/beta1,-0.0173 (inactive)
same,log fold change Tl+ flux,R275C/beta2Delta,-0.00108 (inactive)
same,log fold change Tl+ flux,R275C/beta4,-0.0167 (inactive)
same,log fold change Tl+ flux,R275C/Slo1WT/beta2,-0.0235 (inactive)
CC(C)C[C@H](NC(=O)[C@@H](COC(C)(C)C)NC(=O)[C@H](Cc1ccc(O)cc1)NC(=O)[C@H](CO)NC(=O)[C@H](Cc1c[nH]c2ccccc12)NC(=O)[C@H](Cc1cnc[nH]1)NC(=O)[C@H]1CCC(=O)N1)C(=O)N[C@H](CCCN=C(N)N)C(=O)N1CCC[C@@H]1C(=O)NNC(N)=O,mean signal,[9],236 (inactive)
CC/C(=C(/c1ccccc1)c1ccc(OCCN(C)C)cc1)c1ccccc1,mean signal,[9],234 (inactive)
CC(=O)S[C@@H]1CC2=CC(=O)CCC2(C)[C@H]2CCC3(C)[C@@H](CC[C@@]34CCC(=O)O4)[C@H]12 (some centres not stated),mean signal,[9],260 (inactive)
C[C@H]1O[C@@H](O[C@H]2[C@@H](O)C[C@H](O[C@H]3[C@@H](O)C[C@H](O[C@H]4CCC5(C)[C@H](CC[C@@H]6[C@@H]5C[C@@H](O)C5(C)C(C7=CC(=O)OC7)CCC65O)C4)O[C@@H]3C)O[C@@H]2C)C[C@H](O)[C@@H]1O (some centres not stated),mean signal,[9],250 (inactive)
CO[C@H]1O[C@@H]2O[C@@]3(C)CC[C@H]4[C@H](C)CC[C@@H]([C@H]1C)[C@@]24OO3,parasite load remaining,[1],32% (inactive)
same,viability,[1],66.6%
same,fluorescence ratio,[2],1.02 (inactive)
same,inhibition,[3],-1.97% (inactive)
same,inhibition,[4],-3.54% (inactive)
same,fluorescence ratio,[5],1 (inactive)
same,z-score,[10],-0.742 (inactive)
same,mean signal,[9],291 (inactive)
same,log fold change Tl+ flux,F380Y,-0.0298 (inactive)
same,log fold change Tl+ flux,F380Y/beta2Delta,-0.0746 (active)
same,log fold change Tl+ flux,[6],-0.00699 (inactive)
same,log fold change Tl+ flux,R275C,0.0256 (inactive)
same,log fold change Tl+ flux,R275C/beta1,-0.0131 (inactive)
same,log fold change Tl+ flux,R275C/beta2Delta,-0.00466 (inactive)
CO[C@H]1C=CO[C@@]2(C)Oc3c(C)c(O)c4c(O)c(c(C=NN5CCN(C6CCCC6)CC5)c(O)c4c3C2=O)NC(=O)C(C)=CC=C[C@H](C)[C@H](O)[C@@H](C)[C@@H](O)[C@@H](C)[C@H](OC(C)=O)[C@@H]1C,parasite load remaining,[1],21.3% (inactive)
same,viability,[1],65.4%
same,log fold change Tl+ flux,F380Y,0.118 (active)
same,log fold change Tl+ flux,F380Y/beta1,-0.0391 (inactive)
same,log fold change Tl+ flux,F380Y/beta2Delta,0.0273 (inactive)
same,log fold change Tl+ flux,F380Y/beta4,0.177 (active)
same,log fold change Tl+ flux,[6],0.0556 (inactive)
same,log fold change Tl+ flux,R275C,-0.0706 (inactive)
same,log fold change Tl+ flux,R275C/beta1,0.0996 (active)
same,log fold change Tl+ flux,R275C/beta2Delta,0.0465 (inactive)
same,log fold change Tl+ flux,R275C/beta4,0.28 (active)
same,log fold change Tl+ flux,R275C/Slo1WT/beta2,0.00833 (inactive)
C=CC[C@@H]1C=C(C)C[C@H](C)C[C@H](OC)[C@H]2O[C@@](O)(C(=O)C(=O)N3CCCC[C@H]3C(=O)O[C@H](/C(C)=C/[C@@H]3CC[C@@H](O)[C@H](OC)C3)[C@H](C)[C@@H](O)CC1=O)[C@H](C)C[C@@H]2OC,parasite load remaining,[1],77.5% (inactive)
same,viability,[1],72.5%
same,fluorescence ratio,[2],0.94 (inactive)
same,inhibition,[3],-1.19% (inactive)
same,inhibition,[4],2.21% (inactive)
same,fluorescence ratio,[5],0.92 (inactive)
same,log fold change Tl+ flux,F380Y,-0.344 (active)
same,log fold change Tl+ flux,F380Y/beta1,-0.0137 (inactive)
same,log fold change Tl+ flux,F380Y/beta2Delta,-0.629 (active)
same,log fold change Tl+ flux,F380Y/beta4,0.109 (active)
same,log fold change Tl+ flux,[6],0.0458 (inactive)
same,log fold change Tl+ flux,R275C,-0.067 (inactive)
same,log fold change Tl+ flux,R275C/beta1,0.274 (active)
same,log fold change Tl+ flux,R275C/beta2Delta,0.123 (active)
same,log fold change Tl+ flux,R275C/beta4,0.467 (active)
same,log fold change Tl+ flux,R275C/Slo1WT/beta2,0.00553 (inactive)
CO/N=C(/C(=O)NC1C(=O)N2C(C(=O)O)=C(COC(C)=O)CSC12)c1csc(N)n1 (configuration not stated),mean signal,[9],238 (inactive)
COCC1=C(C(=O)OC(C)OC(=O)OC(C)C)N2C(=O)[C@@H](NC(=O)C(=NOC)c3csc(N)n3)[C@H]2SC1 (some centres not stated),parasite load remaining,[1],83.9% (inactive)
same,viability,[1],70.5%
same,fluorescence ratio,[2],0.97 (inactive)
same,inhibition,[3],1.98% (inactive)
same,inhibition,[4],-0.1% (inactive)
same,fluorescence ratio,[5],1 (inactive)
same,log fold change Tl+ flux,F380Y,0.0206 (inactive)
same,log fold change Tl+ flux,F380Y/beta1,0.0461 (inactive)
same,log fold change Tl+ flux,F380Y/beta2Delta,0.0192 (inactive)
same,log fold change Tl+ flux,F380Y/beta4,0.0327 (inactive)
same,log fold change Tl+ flux,[6],0.0109 (inactive)
same,log fold change Tl+ flux,R275C,0.00217 (inactive)
same,log fold change Tl+ flux,R275C/beta1,-0.0216 (inactive)
same,log fold change Tl+ flux,R275C/beta2Delta,0.0293 (inactive)
same,log fold change Tl+ flux,R275C/beta4,0.0115 (inactive)
same,log fold change Tl+ flux,R275C/Slo1WT/beta2,0.0178 (inactive)
CON=C(C(=O)N[C@@H]1C(=O)N2C(C(=O)O)=C(COC(N)=O)CS[C@H]12)c1ccco1,parasite load remaining,[1],58.2% (inactive)
same,viability,[1],88.2%
same,fluorescence ratio,[2],1.07 (inactive)
same,inhibition,[3],-4.09% (inactive)
same,inhibition,[4],10.2% (inactive)
same,fluorescence ratio,[5],1 (inactive)
same,fold change,[7]; [11],0.935 (inactive)
same,fold change,[7]; [12],2.12
same,cell count,[7]; [13],10600
same,cell count,[7]; [14],11300
same,z-score,[8],-0.2 (inactive)
same,log fold change Tl+ flux,F380Y,0.0216 (inactive)
same,log fold change Tl+ flux,F380Y/beta1,0.0158 (inactive)
same,log fold change Tl+ flux,F380Y/beta2Delta,0.00116 (inactive)
same,log fold change Tl+ flux,F380Y/beta4,-0.0173 (inactive)
same,log fold change Tl+ flux,[6],-0.0114 (inactive)
same,log fold change Tl+ flux,R275C,-0.0247 (inactive)
same,log fold change Tl+ flux,R275C/beta1,-0.0484 (inactive)
same,log fold change Tl+ flux,R275C/beta2Delta,-0.0289 (inactive)
same,log fold change Tl+ flux,R275C/beta4,0.0531 (inactive)
same,log fold change Tl+ flux,R275C/Slo1WT/beta2,0.0179 (inactive)
